Assay outcomes as filed in PubChem BioAssay.
MCF10A rerep = induces DNA re-replication in MCF 10a normal breast cells; Potency, µM (series often up to 46.1 µM), without a hit: at the highest dose activity, positive = re-replication, hits mostly activators; MCF 10A DNA re-replication, Hoechst nuclear intensity, 48 h; AID 624296; hit rate 2.9% among 350,000; also: potency is read from the fitted curve at half-maximal effect; % of control where 0% means no effect; nearly all actives have a fitted effect of over 50% in size
SW480 rerep = DNA re-replication induction in SW480 cells. hit rate 1.8% among 340,000. Potency, µM (doses to about 46.1 µM), for the others: at the highest dose re-replication activation, hits mostly activators. SW480 DNA re-replication, Hoechst DNA content imaging, 48 h; also: potency is read from the fitted curve at half-maximal effect; % of control where 0% means no effect; nearly all actives have a fitted effect of over 55% in size
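DNA re-replication was detected as more nuclei of elevated Hoechst intensity after 48 hr exposure to compound (23 nL pinned per well of 250 cells).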
PINK1 expr mod = modulators of PINK1 expression; PINK1 immunofluorescence, high-content cytometry, 24 h; Potency, µM (doses to about 76.6 µM), for inactives: at the top dose activation (PINK1 increase), hits mostly activators; hit rate 0.2% among 410,000; AID 624263; active = well fitted activation curve with a large enough effect; inconclusive = small, poorly fitted or top-dose-only effect; cell line not stated here; also: potency is read from the fitted curve at half-maximal effect; % of control where 0% means no effect; nearly all actives have a fitted effect of over 65% in size
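Decision-based qHTS: stable cells, 24 h exposure to five compound concentrations, CCCP as control. Fixed cells stained for PINK1 plus nuclear, mitochondrial and cell markers, cytometer read.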
ATXN viability = viability counter-screen for ATXN expression inhibitors. Potency, µM (doses to about 56.7 µM), usual class: cytotoxic. hit rate 0.49% among 400,000. S2 cells (HEK-293 line with an ATXN2-luciferase reporter) viability, CellTiter-Fluor protease fluorescence, 24 h. AID 651635; also: potency is read from the fitted curve at half-maximal effect; nearly all actives have a fitted effect of over 40% in size
IL1B secr inh = inflammasome signaling inhibition, IL-1 beta readout; THP-1 LPS/ATP IL-1B secretion, AlphaLISA, 16 h; active compounds read low; activity change, % at 57.5 µM; hit rate 4.7% among 360,000; AID 743279; in the data active = activity change below about -50%; inconclusive = mostly about -30% to -49%; also: % is scaled to controls: 0 for no effect and ±100 for the full control effect
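THP-1 cells pretreated 1 hr with compounds (up to 57.5 uM final), then stimulated with LPS (250 ng/mL final) plus ATP (1.25 mM final); secreted IL-1B measured by AlphaLISA after 16 hr, decreased signal indicating inhibition.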
ATXN2 expr inh = reduces ATXN2 reporter expression in HEK-293 cells; Potency, µM (titrated, usually from 57 µM), inactives show top-dose activity change, negative = inhibition, actives largely listed as inhibitors; hit rate 0.72% among 360,000; HEK-293 ATXN2-luciferase reporter, luminescence, 24 h; also: potency is read from the fitted curve at half-maximal effect; % is scaled to controls: 0 for no effect and ±100 for the full control effect; nearly all actives have a fitted effect of over 55% in size
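ATXN2-luciferase reporter cells (luciferase flanked by upstream and downstream ATXN2 gene portions) were treated 24 h at 37 °C with compounds at up to 57 uM. SteadyGlo luminescence gave expression; GF-AFC fluorescence gave viability.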
Starred values were filed as active, the others as inactive; i = inactive; ? = inconclusive; / = no result given; ! = not active in a repeat; [ ] = dose if it differs, or a comment. Hits are enriched below; roughly 7.1% of the tested compounds scored in any of these assays. Unless noted, calls follow the shape of the dose curve; as a rule, active = well fitted curve in the direction sought with a large enough effect; inconclusive = small, poorly fitted or top-dose-only effect, or another doubt; inactive = no such curve, though single readings can be large; an effect the other way counts as inactive or inconclusive.

SMILES	MCF10A rerep	SW480 rerep	PINK1 expr mod	ATXN viability	IL1B secr inh	ATXN2 expr inh
Cc1ccc(C(=O)C=Cc2cccc(C)c2)cc1	18µM*	?	-2%	i	-24	16%
Cc1ccccc1COc1cccn2c(N(C)C(=O)CCC3CCCC3)c(C)nc12	/	/	?	?	-57*	?
Oc1ccc(CNc2ccccc2F)c2cccnc12	?	?	28µM*	11µM*!	106	18µM*!
O=C(O)c1ccc(NC(=S)NCc2ccccc2)cc1	-8%	-5%	1%	i	29	6%
CCOC(=O)CC(NC(=O)c1cc2cc(Br)cc(OC)c2oc1=O)c1ccc(OC)cc1 (centres undefined)	/	/	0%	i	/	3%
Cc1onc(-c2c(F)cccc2Cl)c1C(=O)Nc1nnc(C(F)(F)F)s1	6%	3%	16µM*	?	?	?
Cn1ncc(Cl)c1C(=O)Nc1nc2ccc(Cl)cc2s1	7%	-2%	4%	i	17	69%
O=C(Nc1ccc(F)cc1)N1CCN(c2nc3ccccc3s2)CC1	-3%	6%	1%	i	-53*	-22%
O=C(NCCN1CCOCC1)c1cc2c(=O)n3ccccc3nc2n1Cc1ccccc1	16µM*	21µM*	1%[38.3 µM]	/	25	1%
O=C(CCS(=O)(=O)c1ccccc1)Nc1nncs1	?	?	4%	i	?	59%
Cc1ccc(C(=O)C(C(=O)/C=C/c2ccccc2)=C2SCCCS2)cc1	21µM*	?	2%	/	-111*	13µM*
COc1ccc(-c2[nH]c(-c3ccc4c(c3)OCO4)nc2-c2ccccc2)cc1	?	?	?	/	-64*	?
Cn1c2ccccc2c(=O)c2ccc(C#CC3(O)CCCCC3)cc21	-4%	?	-1%	i	-54*	-81%
CC(Oc1ccccc1)C(=O)Nc1ccc(OCc2cc(=O)n3ccsc3n2)cc1 (centres undefined)	/	/	2%	i	/	-5%
COc1ccc(Cn2c(O)c(/C=N/NC(=O)c3cccnc3)c3ccccc3c2=O)cc1	?	?	-1%	/	131	?
CCCCn1nc(NC(=O)c2cccc(Cl)c2)c2cc3ccc(C)cc3nc21	/	/	1%	i	/	-4%
COc1ccc(C(=O)/C=C/c2ccc(C)cc2)c(OC(=O)c2ccc([N+](=O)[O-])cc2)c1	?	-4%[9.22 µM]	5%	i	?	14%
CCS(=O)(=O)N1CCC(C(=O)NCCc2ccc(OC)c(OC)c2)CC1	-2%	-6%	10µM*	i	-13	2%
Cc1cc(C)c(OCCCCNCc2ccccc2)c(Cl)c1	23µM*	?	?	/	-86*	0%
C/C(=N\Nc1ncc(Cl)cc1Cl)c1ccc(C#N)cc1	12%	9%	2%	i	-30	-7%
COc1ccccc1-c1cc(C(F)(F)F)nc(S(=O)(=O)CCCC(=O)NC(C)C)n1	6.3µM*	2.9µM*	-2%	32µM*	-98*	?
C=CCNC(=S)NNc1nc2c(c(=O)[nH]1)C1(CCCCC1)Cc1ccccc1-2	23µM*	?	15%	i	-3	3%
Cc1cccc(-n2ncc(C(=O)NCc3ccco3)c2C2CCN(C(=O)OC(C)(C)C)CC2)c1	/	/	2%	/	/	/
CCc1ccc(N=C2NC(=O)/C(=C/c3cc(OC)c(O)c(OC)c3)S2)cc1	?	11%	2%	?	11	/
Cc1ccc(OCCC(=O)OCC(=O)Nc2ccc(Cl)cn2)cc1	1%	-5%	3%	i	24	8%
CC(C)(C)S(=O)(=O)c1nc2ccccc2s1	19%	1%	-1%	i	?	6%
NC(=O)/C=C\C(=O)Nc1cccc(C(F)(F)F)c1	15%	1%	8%[38.3 µM]	i	-105*	-33%
COc1ccc(NC(=O)/C(=C/c2cccs2)NC(=O)c2ccco2)cc1	-32%	-2%	2%	i	/	-17%
CCCCOC(=O)c1ccc(N/C(=N\S(=O)(=O)c2ccccc2)c2ccccc2)cc1	?	-1%	3%	?	-54*	-10%
